From PubChem BioAssay
In the library only some 5.2% were active in any assay of this set; here they are far more common.
Tau ThT inhib: inhibitors of human tau fibril formation, thioflavin T binding; Potency, µM (top dose mostly 57.4 µM), for the others: at the top dose activity, negative = inhibition, actives largely listed as inhibitors; actives 2.1% (n = 270,000); recombinant tau K18 P301L, heparin-induced fibrillization, ThT fluorescence; P10636; further: potency means the concentration at half of the fitted maximal effect; nearly all actives have a fitted effect of over 55% in size
Target sequence (P10636 561-689 P618L limits assumed): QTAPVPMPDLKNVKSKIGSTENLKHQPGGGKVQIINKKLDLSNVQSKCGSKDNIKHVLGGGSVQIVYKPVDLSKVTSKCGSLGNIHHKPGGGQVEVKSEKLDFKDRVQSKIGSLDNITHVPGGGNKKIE
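Using a mix of unlabeled (15 uM) and Alexa 594-labeled (0.24 uM) tau K18 P301L, heparin-triggered fibrillization over 6 hr at 37 C was scored by ThT fluorescence.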
Tau FP inhib: inhibitors of human tau fibril formation. AID 1468. P10636. actives 0.39% (n = 280,000). Potency, µM (top dose mostly 57.7 µM), without a hit: at the highest dose activity, negative = inhibition, hits mostly inhibitors. K18 P301L tau heparin fibrillization, Alexa594 FP, 6 h; further: potency means the concentration at half of the fitted maximal effect; nearly all actives have a fitted effect of over 55% in size
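Human K18 P301L fragment (15 uM unlabeled plus 0.24 uM Alexa 594-labeled) in 100 mM sodium acetate pH 7 with compound, aggregation induced by 20 uM heparin for 6 hr at 37 C. ThT (30 uM) added for 1 hr, then Alexa 594 FP read.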
Sfp PPTase inh: Sfp phosphopantetheinyl transferase inhibition | actives 3.5% (n = 310,000) | Potency, µM, for the others: largest response in the series, negative = inhibition, actives largely listed as inhibitors | Q9F4F7 | AID 1490 | Biochemical Sfp PPTase activity, qHTS;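 further: the enzyme is Sfp with the accession as filed and its product quenches rhodamine fluorescence; potency means the concentration at half of the fitted maximal effect; 0% = enzyme reaction without inhibitor and -100% = no enzyme wells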
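Fluorescence-quenching assay: 15 nM Sfp-PPTase preincubated 15 min at room temperature with compound, then 5 uM rhodamine-CoA and 12.5 uM BHQ-2-labelled YbbR peptide added. Fluorescence (ex 525/em 598 nm) read at start and after 30 min; difference gives rate.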
Coupling enz: coupling enzyme interference in Giardia aldolase counter-screen; coupling enzyme system counterscreen, AmpLite Red fluorescence; activity change, negative = inhibition, % at 58.2 µM, hits read low; actives 0.67% (n = 290,000); AID 2472; in the data active means activity change below about -30%
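Fluorescence at 525 nm excitation and 598 nm emission measured inhibition of the coupled detection system without aldolase. Compounds (at 57.5 uM final) were preincubated 10 min at room temperature with coupling enzyme reagent before a 20 min substrate/AmpLite Red step.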
Tau fluor cs: counter-screen for tau fibril formation inhibitors; tau K18 P301L Alexa594 fluorescence, heparin fibrillization; Potency, µM (highest dose often 57.7 µM), for inactives: at the highest dose activity change, negative = decrease; actives 0.93% (n = 280,000); AID 1463; further: potency means the concentration at half of the fitted maximal effect; nearly all actives have a fitted effect of over 55% in size
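Human tau K18 P301L (15 uM unlabeled, 0.24 uM Alexa 594-labeled) in 100 mM sodium acetate pH 7 with 20 uM heparin, 6 hr at 37 C. ThT 30 uM added, 1 hr ambient; Alexa 594 FP and total fluorescence read at 555/632 nm.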
Active calls of the source: *; ? = inconclusive; · = not tested or not shown; [ ] = another dose, or the depositor's remark. Unless noted, the call rests on the fitted dose curve; in most records, active means well fitted curve in the direction sought with a large enough effect; inconclusive means small, poorly fitted or top-dose-only effect, or another doubt; inactive means no such curve, though single readings can be large; an effect the other way counts as inactive or inconclusive. Unless noted, on the % scale 0 is the no-effect control and ±100 the full control effect.

SMILES	Tau ThT inhib	Tau FP inhib	Sfp PPTase inh	Coupling enz	Tau fluor cs
Cc1cc(C)c2cc(C)c(SCC(=O)NCc3ccco3)nc2c1	-20%	9%	4%	7	-13%
Cc1c(C(=O)N(C)C2CCCCC2)sc2nc3ccc(N)cc3n12	?	?	16%	-3	?
COc1ccc2sc(/C=C/c3ccccc3O)[n+](C)c2c1	?	12%	56µM*	0	16µM*[fluorescent]
Cc1ccc(-n2nc(C)c3c2OC(N)=C(C#N)C3c2ccoc2)cc1 (stereo not drawn)	13µM*	?	?	-13	?
COc1ccc(Cn2c(=S)[nH]c3cc(OC)c(OC)cc3c2=O)cc1	9%	9%	6%	1	6%
CC(/C=C1\SC(=S)N(NC(=O)c2ccc(C)cc2)C1=O)=C\c1ccccc1	?	3%	-8%	-1	-28%
COc1cc(/C=N\NC(=O)C2COc3ccccc3O2)cc(OC)c1O (stereo not drawn)	?	6%	7%	4	-11%
COc1ccc2c(c1)CC/C(=C\C=C\c1ccccc1)C2=O	2.5µM*	-8%	28µM*	-17	-25%
CCC(C)N=C1Sc2nc3ccc(C)cc3cc2CN1CCOC (stereo not drawn)	?	0%	45µM*	1	-3%
O=S(=O)(NCc1ccccc1)c1ccc2[nH]c3c(c2c1)CCCCC3	11%	-11%	·	·	?
CSCC[C@H](N)C(=O)N[C@@H](CO)C(=O)N[C@@H](CCCN=C(N)N)C(=O)N1CCC[C@H]1C(=O)N[C@@H](C)C(=O)N[C@@H](CS)C(=O)N1CCC[C@H]1C(=O)N[C@@H](CC(N)=O)C(=O)N[C@@H](CC(=O)O)C(=O)N[C@@H](CCCCN)C(=O)N[C@@H](Cc1ccc(O)cc1)C(=O)N[C@@H](CCC(=O)O)C(=O)O	·	·	2%	0	·
O=C1NC(=S)N/C1=C\C=C\c1ccccc1	·	-4%	14%	-3	1%
Cc1nc(NC(=O)c2ccccc2)sc1-c1csc(Nc2ccc(C(=O)O)cc2)n1	·	14%	-23%	-3	?
O=C(NNc1nc2ccccc2s1)C1CC1	-5%	0%	45µM*	0	-1%
c1coc(-c2nn3c(Cn4nnc5ccccc54)nnc3s2)c1	-4%	3%	45µM*	-5	0%
COc1ccccc1Nc1nc(-c2sc(NC(=O)CC(C)C)nc2C)cs1	?	5%	?	-21	?
COC(=O)c1scc(C)c1S(=O)(=O)Nc1ccc(C)cc1	1%	2%	50µM*	-24	-1%
CCOC(=O)C1=C(C)Nc2ccccc2S1	·	-6%	50µM*	0	-27%
COc1ccc(C(=O)NCc2oc(-c3ccccc3)cc2C(=O)O)cc1	3%	4%	25µM*	8	3%
CCc1cccc(C)c1NC(=O)c1cccc(N(C)C)c1	?	-5%	56µM*	-1	-12%
CCCCn1c(SCC(=O)Nc2ccc(OC)cc2)nc2ccc(N3CCOCC3)cc2c1=O	?	12%	-37%	-32*	-28%
Cn1c(-c2c(N)n(CCCc3ccccc3)c3nc4ccccc4nc23)nc2ccccc21	4%	4%	18%	·	3%
COc1ccc(/C=N/Nc2cc(OC)ncn2)cc1	?	3%	26%	-2	-24%
O=C1C(c2ccncc2)N(CCC2=CCCCC2)C(=O)CN1C1CCCCC1 (stereo not drawn)	7.9µM*	?	3%	1	?
CC(C)(C)c1ccc(OCC(=O)NCc2ccco2)cc1	-13%	-7%	11%	-1	-12%
SMILES	Tau ThT inhib	Tau FP inhib	Sfp PPTase inh	Coupling enz	Tau fluor cs
Cc1ccc2nc(Nc3ccc(Br)cc3)nc(-c3ccccc3)c2c1	-13%	?	·	·	-26%
CCOC(=O)C1=C(c2ccccc2)Nc2ncnn2C1c1ccc(C(=O)O)cc1 (stereo not drawn)	-8%	-3%	10%	2	-11%
C/C(=N\NC(N)=S)c1ccc(-n2ccnc2)cc1	?	-3%	79µM*	8	0%
CCCCN(CCCC)S(=O)(=O)c1ccc2oc(C(=O)NCc3ccc(C)cc3)c(C)c2c1	-3%	-7%	·	·	-13%
O=[N+]([O-])c1cc2cccnc2c2ncccc12	?	-3%	5%	-6	-7%
Fc1ccccc1NC(=S)Nc1cccnc1	-2%	2%	-1%	0	2%
NC(=NCc1ccc(Cl)cc1Cl)NC(=O)c1nc(Cl)c(N)nc1N	?	7%	25µM*	·	-26%
Cn1c2c(c(=O)n(C)c1=O)C1(C(=O)Nc3ccccc31)C(C#N)=C(N)O2 (stereo not drawn)	14µM*	?	-16%	-54*	-23%
Oc1ccccc1N1CCN(C(=S)NCCc2ccccc2)CC1	?	10%	45µM*	-2	-26%
CCc1ccc2nc3sc(C(=O)N4CCc5ccccc54)c(N)c3cc2c1	?	7%	-20%	1	0%
CC1=Nc2cccc3cccc(c23)N1	22µM*	?	?	0	?
CC1Cc2cc(S(=O)(=O)CCC(=O)Nc3ccc(F)cc3Cl)ccc2N1C(=O)C1CC1 (stereo not drawn)	4%	-2%	·	·	-5%
O=C(O)/C=C/C(=O)NNc1ncnc2ccccc12	?	-1%	56µM*	1	-11%
CCN(CC)C(=O)c1sc(NC(=O)c2cc(-c3ccc(C)s3)nc3ccccc23)c(C(=O)OC)c1C	-20%	-8%	13µM*	-3	-28%
CNS(=O)(=O)c1ccc(NC(=S)Nc2ccc3c(c2)OCO3)cc1	3%	4%	45µM*	-12	1%
Cc1nc2ccccc2c2c(N)c3ccccc3n12	10µM*	?	-1%	0	-23%
COC(=O)CSc1cnc2ccccc2n1	-4%	6%	12%	0	0%
